A selection: hits, their analogues and other compounds. The true share with any hit is near 3.5%.
Rv3671c inh: Rv3671c serine protease inhibitors, primary screen, biochemical, fluorescence polarization, M. tuberculosis H37Rv. P9WHR9. inhibition, % at 5.96 µM. 0.048% of 320,000 active. AID 2606, 2010;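 further: extracellular domain of Rv3671c used as enzyme; 0% = enzyme with DMSO and 100% = no enzyme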
Mtb UGM inh: M. tuberculosis UGM enzyme inhibitors, primary screen, biochemical, fluorescence polarization, single point. 0.06% of 320,000 active. purified UGM, fluorescence polarization probe displacement. UDP-galactopyranose mutase (Mycobacterium tuberculosis (strain ATCC 25618 / H37Rv)), …. AID 504406, 2011. inhibition, % at 10 µM; in the data active means inhibition above about 10%, passing the limit was not always enough; inconclusive means no clear call, values can overlap the other calls
FBA Mtb inh: Mtb FBA enzyme inhibitors, primary screen, biochemical, fluorescence, strain H37Rv; Fructose-bisphosphate aldolase (Mycobacterium tuberculosis (strain ATCC 25618 / H37Rv)), …; purified M. tuberculosis FBA, fluorescence read-out; inhibition, % at 1 µM; 2.3% of 360,000 active; in the data active means inhibition above about 27%;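 further: 0% = vehicle and 100% = reference inhibitor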
Target sequence (P9WQA3 whole entry, looked up): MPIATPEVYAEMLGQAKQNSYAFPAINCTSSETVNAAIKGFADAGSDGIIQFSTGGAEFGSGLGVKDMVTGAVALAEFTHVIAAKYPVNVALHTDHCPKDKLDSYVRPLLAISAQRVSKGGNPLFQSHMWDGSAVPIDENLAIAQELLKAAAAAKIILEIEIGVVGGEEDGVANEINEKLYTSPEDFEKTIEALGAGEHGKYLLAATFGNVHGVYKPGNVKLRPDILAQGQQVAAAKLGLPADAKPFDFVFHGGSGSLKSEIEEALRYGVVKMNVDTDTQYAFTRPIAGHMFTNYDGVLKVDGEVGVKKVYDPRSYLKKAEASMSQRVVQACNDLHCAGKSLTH
GDH-TPI counter: GDH-TPI coupling enzyme inhibitors, primary screen, artefact control for M. tuberculosis FBA inhibitor project, biochemical, absorbance, full deck; GDH-TPI coupled enzyme counterscreen, NADH absorbance; inhibition, % at 4.8 µM; 1.2% of 360,000 active; in the data active means inhibition above about 30%;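 further: 0% = DMSO wells and 100% = wells lacking the enzyme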
Rv3671c cf: Rv3671c serine protease inhibitors, retest, confirmation, biochemical, fluorescence polarization, M. tuberculosis H37Rv. shares compounds with Rv3671c inh. inhibition, % at 5.96 µM. 40% of 140 active
The depositor's hits bear a star. Unless noted, no stated cut-off is given here; in the data, active means inhibition above about 38%; inactive means the rest.

`Cc1onc(-c2ccccc2)c1-c1nc2ccccc2c(=O)o1` gave Rv3671c inh 49*, Mtb UGM inh 4, FBA Mtb inh 0, GDH-TPI counter 6 and Rv3671c cf 62*.
`CCOC(=O)C1=C(NC(=S)NC(=O)c2ccccc2)c2ccccc2CC1C(C)C` (stereo unspecified) gave Rv3671c inh 55*, Mtb UGM inh -6, FBA Mtb inh 2, GDH-TPI counter 2 and Rv3671c cf -12.
For COc1cccc(CSc2nc3ccncc3[nH]2)c1 the results were Rv3671c inh 183*, Mtb UGM inh -5, FBA Mtb inh 0, GDH-TPI counter 3 and Rv3671c cf -1.
For CC(=O)NC(Cc1c[nH]c2ccccc12)C(=O)OCC(=O)N1CCN(S(=O)(=O)c2ccc(Cl)cc2)CC1 (stereo unspecified) the results were FBA Mtb inh 0 and GDH-TPI counter -7.
COc1ccc(CCNC(=O)c2cc(C3CC3)nc3c2cnn3C(C)C)cc1OC was read as Rv3671c inh -8, Mtb UGM inh 0, FBA Mtb inh 5 and GDH-TPI counter 8.
Screening C[C@H](CO)N1C[C@H](C)[C@@H](CN(C)S(=O)(=O)c2cccs2)Oc2c(NC(=O)CCC(F)(F)F)cccc2C1=O returned Rv3671c inh 6, Mtb UGM inh -4, FBA Mtb inh 6 and GDH-TPI counter 7.
CCOC(=O)c1ccc(NC(=O)c2cn(-c3ccccc3)nc2-c2ccncc2)cc1 was read as Rv3671c inh 193*, Mtb UGM inh -4, FBA Mtb inh 0, GDH-TPI counter 10 and Rv3671c cf -40.
Screening COc1ccc(C(=O)N/N=C/c2cc3ccccc3[nH]c2=S)cc1 returned Rv3671c inh 44*, Mtb UGM inh 5, FBA Mtb inh 1, GDH-TPI counter 26 and Rv3671c cf 45*.
`O=[N+]([O-])c1ccc(-[n+]2nc(-c3ccccc3)nn2-c2ccccc2)cc1` gave Rv3671c inh -2, Mtb UGM inh 0, FBA Mtb inh 3 and GDH-TPI counter 7.
For CNc1ccc2nc3ccccc3[n+](C)c2c1 the results were Rv3671c inh 107*, Mtb UGM inh 2, FBA Mtb inh -1, GDH-TPI counter -9 and Rv3671c cf 82*.
N#Cc1cnc2ncnn2c1-c1ccccc1 was read as Rv3671c inh -1, Mtb UGM inh 0, FBA Mtb inh -2 and GDH-TPI counter 4.
`O=C1C(CSCc2ccccc2)NC(=S)N1c1ccccc1` (stereo unspecified) gave Rv3671c inh 98*, Mtb UGM inh 0, FBA Mtb inh 2, GDH-TPI counter -3 and Rv3671c cf 60*.
Screening Cc1cc(O)ccc1N=Cc1c(C(F)(F)F)[nH][nH]c1=O returned Rv3671c inh 99*, Mtb UGM inh 5, FBA Mtb inh -3, GDH-TPI counter 2 and Rv3671c cf -4.
Screening COc1cccc(N2CCN(C(=O)C3CCN(S(=O)(=O)c4ccc5c(c4)CC(C)N5C(C)=O)CC3)CC2)c1 (stereo unspecified) returned Rv3671c inh -2, Mtb UGM inh -1, FBA Mtb inh -6 and GDH-TPI counter -3.
Screening COc1cc(NS(=O)(=O)c2ccc(-n3cccn3)cc2)cc(OC)c1 returned FBA Mtb inh 0 and GDH-TPI counter -2.
O=C(NN1C(=O)c2ccccc2NC12CCCCC2)c1ccccc1 was read as Rv3671c inh -2, Mtb UGM inh 1, FBA Mtb inh 6 and GDH-TPI counter -5.
CN(C)Cc1csc(Nc2ccc(C(F)(F)F)cn2)n1 was read as FBA Mtb inh 2 and GDH-TPI counter 2.
CCN1/C(=C/C=C/c2oc3ccc(-c4ccccc4)cc3[n+]2CC)Oc2ccc(-c3ccccc3)cc21 was read as Rv3671c inh 60*, Mtb UGM inh inconclusive, FBA Mtb inh -19, GDH-TPI counter 12 and Rv3671c cf -16.
Screening C[n+]1c2ccccc2nc2ccc(NCCO)cc21 returned Rv3671c inh 43*, Mtb UGM inh 0, FBA Mtb inh 3, GDH-TPI counter 11 and Rv3671c cf 42*.
Screening CCN1CCN(c2cc(C)c3cc(NC(=O)CCC(=O)N4CCN(c5ccccc5)CC4)ccc3n2)CC1 returned Rv3671c inh 9, Mtb UGM inh -2, FBA Mtb inh 25 and GDH-TPI counter 5.
Screening C=CCNC(=S)N1CCN(C2CCCCC2)CC1 returned Rv3671c inh 40*, Mtb UGM inh 1, FBA Mtb inh 4, GDH-TPI counter -9 and Rv3671c cf -1.
For N#CCN(CC#N)C(=O)C1c2ccccc2Oc2ccccc21 the results were Rv3671c inh 104*, Mtb UGM inh 9, FBA Mtb inh -1, GDH-TPI counter 5 and Rv3671c cf 5.
For CC(C)c1cc(=O)n2[nH]c(N)nc2n1 the results were Rv3671c inh -5, Mtb UGM inh 1, FBA Mtb inh 2 and GDH-TPI counter -2.
`NNC(=O)c1cc2ccccc2cc1O` gave Rv3671c inh 37*, Mtb UGM inh 2, FBA Mtb inh 2, GDH-TPI counter 15 and Rv3671c cf -5.
`COc1ccc2nc3cc(Cl)ccc3c(Nc3cc(C(C)C)c(O)cc3C)c2c1` gave Rv3671c inh 40*, Mtb UGM inh 1, FBA Mtb inh -4, GDH-TPI counter 5 and Rv3671c cf 46*.
`CCCCNC(=O)COC(=O)c1ccc(Cl)c(S(N)(=O)=O)c1` gave Rv3671c inh 43*, Mtb UGM inh 0, FBA Mtb inh 2, GDH-TPI counter 14 and Rv3671c cf -5.
Screening O=C(c1ccc(F)cc1)C1CCN(C(=O)Nc2ccc(F)cc2F)CC1 returned Rv3671c inh -2, Mtb UGM inh -1, FBA Mtb inh 1 and GDH-TPI counter -5.
Cc1cc(C)cc(-n2c(O)c(C=NC3CCS(=O)(=O)C3)c3ccccc3c2=O)c1 (stereo unspecified) was read as Rv3671c inh 58*, Mtb UGM inh -2, FBA Mtb inh -1, GDH-TPI counter 21 and Rv3671c cf 48*.
Screening O=C(CCSc1ccccn1)c1ccccc1 returned Rv3671c inh 4, Mtb UGM inh -2, FBA Mtb inh -5 and GDH-TPI counter 1.
COC(=O)c1ccccc1-c1c2ccc(=N)cc-2oc2cc(N)ccc12 was read as Rv3671c inh 166*, Mtb UGM inh 138*, FBA Mtb inh -6, GDH-TPI counter 5 and Rv3671c cf 164*.
Screening COc1ccc(C(=O)C2CCCN(Cc3cccc(C)n3)C2)c(OC)c1 (stereo unspecified) returned Rv3671c inh 5, Mtb UGM inh -1, FBA Mtb inh 3 and GDH-TPI counter -1.
Screening COCCCNc1c2c3c(cccc3[nH]c1=O)C(=O)c1ccccc1-2 returned Rv3671c inh 137*, Mtb UGM inh 102*, FBA Mtb inh -6, GDH-TPI counter 12 and Rv3671c cf 145*.
Screening CCCOc1ccc(C(=O)Nc2ccc(N3CCN(C(=O)c4ccco4)CC3)cc2)cc1 returned Rv3671c inh -1, Mtb UGM inh -1, FBA Mtb inh 2 and GDH-TPI counter -5.
COc1ccc(C2=NN(C(=O)c3cccs3)C(O)(C(F)(F)F)C2)cc1 (stereo unspecified) was read as Rv3671c inh 3, Mtb UGM inh 0, FBA Mtb inh 2 and GDH-TPI counter 2.
